The record followed here is PubChem BioAssay AID720597 (Broad Institute, 2013).

The assay addresses NAD-dependent protein deacylase sirtuin-5, mitochondrial (Homo sapiens) (UniProt Q9NXA8). Description: SIRT5 deacylase inhibitors, dose response, biochemical, fluorescence imaging, cherry-pick, set 6 (AID 720597).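 Note: lower AMC signal can also come from blocking the trypsin step.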

Results with a measured potency or affinity are listed apart. Active and inactive are the calls of the source.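 Rule for the calls: active = fitted half-maximal dose no more than twice the top valid tested dose, for compounds that lower signal; inconclusive = fit invalid, or curve flat with activity between -70 and -30; inactive = potency past limit, curve flat within ±30, or signal increasing.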

Sequence of NAD-dependent protein deacylase sirtuin-5, mitochondrial (Homo sapiens) (Q9NXA8 whole entry, looked up): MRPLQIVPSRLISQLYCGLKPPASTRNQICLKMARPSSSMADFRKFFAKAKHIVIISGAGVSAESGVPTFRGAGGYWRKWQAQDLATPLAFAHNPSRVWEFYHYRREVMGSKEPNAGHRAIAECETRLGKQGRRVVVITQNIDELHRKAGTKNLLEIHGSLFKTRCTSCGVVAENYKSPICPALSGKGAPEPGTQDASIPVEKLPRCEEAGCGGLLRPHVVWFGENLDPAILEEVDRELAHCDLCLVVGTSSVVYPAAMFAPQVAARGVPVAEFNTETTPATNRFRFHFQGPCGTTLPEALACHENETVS

As to `C[C@H]1CN([C@@H](C)CO)S(=O)(=O)c2ccc(C#CC(C)(C)O)cc2O[C@@H]1CN(C)Cc1ccc(-c2ccccc2)cc1`, the outcome was inactive.

Regarding `CC(C)[C@@H](C)NC(=O)N(C)C[C@@H]1OCc2ccccc2-c2c(n(C)c3ccccc23)C(=O)N([C@@H](C)CO)C[C@@H]1C`, the molecule was classed as inactive.

As to `C[C@@H]1CN([C@@H](C)CO)C(=O)c2cc(NC(=O)Nc3ccc(F)cc3)ccc2O[C@@H]1CN(C)S(=O)(=O)c1ccc(Cl)cc1`, the molecule was classed as inactive.

For `C[C@@H]1CN([C@@H](C)CO)S(=O)(=O)c2ccc(C3=CCCCC3)cc2O[C@H]1CN(C)S(=O)(=O)c1ccc(F)cc1`, the outcome was inactive.

Turning to `C[C@H](CO)N1C[C@H](C)[C@@H](CN(C)S(=O)(=O)c2ccc(F)cc2)Oc2cc(C#Cc3ccc(F)cc3)ccc2S1(=O)=O`, the molecule was classed as inactive.

On to `C[C@@H]1CN([C@H](C)CO)C(=O)c2cccc(NC(=O)C3CCCCC3)c2O[C@@H]1CN(C)CC1CC1`, for which the molecule was called inactive.

`C[C@@H]1CN([C@H](C)CO)C(=O)c2cc(NC(=O)CCC(F)(F)F)ccc2O[C@@H](C)CCCCO[C@@H]1CN(C)Cc1ccc(C(F)(F)F)cc1`: the molecule was called inactive.

For the molecule `CC(C)C#Cc1cnc2c(c1)C(=O)N([C@@H](C)CO)C[C@@H](C)[C@H](CN(C)C(=O)CN1CCOCC1)O2`, the molecule was classed as inactive.

`C[C@H]1CN([C@@H](C)CO)S(=O)(=O)c2ccc(C#Cc3ccc(F)cc3)cc2O[C@@H]1CN(C)S(C)(=O)=O`: the result was inactive.

As to `COc1ccc(S(=O)(=O)Nc2ccc3c(c2)C(=O)N([C@@H](C)CO)C[C@H](C)[C@@H](CN(C)Cc2ccc(Oc4ccccc4)cc2)O3)cc1`, the outcome was inactive.

For the molecule `C[C@@H]1CN([C@@H](C)CO)C(=O)Cc2cc(NS(=O)(=O)c3ccc(F)cc3)ccc2O[C@@H]1CN(C)C(=O)NC1CCCCC1`, the molecule was called inactive.

As for `O=C1CN(Cc2ccccc2)C[C@@H]2[C@H](c3ccc(-c4ccccc4)cc3)[C@H](CO)N12`, the call was inactive.

With `C[C@H]1CN([C@@H](C)CO)C(=O)c2ccccc2-c2ccccc2CO[C@@H]1CN(C)Cc1cccc(C(F)(F)F)c1`, the outcome was inactive.

Take `C[C@@H]1CN([C@H](C)CO)S(=O)(=O)c2ccc(C#CC3CC3)cc2O[C@H]1CN(C)Cc1ccccc1F`: the molecule was called inactive.

Take `O=C(CCN1CCCCC1)N[C@H]1CC[C@@H](CCn2cc(-c3ccc(F)cc3)nn2)O[C@H]1CO`: the molecule was called inactive.

In the case of `CCCC#Cc1ccc2c(c1)O[C@@H](CN(C)C(=O)c1ccccc1F)[C@@H](C)CN([C@H](C)CO)S2(=O)=O`, the molecule was classed as inactive.

As to `CNC[C@H]1Oc2ccc(NC(=O)Nc3ccc(F)cc3)cc2CC(=O)N([C@H](C)CO)C[C@H]1C`, the molecule was classed as inactive.

As for `Cc1noc(C)c1NC(=O)Nc1cccc2c1O[C@@H](CN(C)Cc1ccc(Oc3ccccc3)cc1)[C@H](C)CN([C@@H](C)CO)C2=O`, the outcome was inactive.

For the molecule `C[C@@H]1CN([C@H](C)CO)C(=O)c2cccc(NC(=O)Nc3ccc(C(F)(F)F)cc3)c2O[C@H]1CN(C)C(=O)Nc1cccc2ccccc12`, the result was inactive.

As for `Cc1ccc(S(=O)(=O)N(C)C[C@H]2OCCCC[C@H](C)Oc3ccc(NS(=O)(=O)c4ccc(Cl)cc4)cc3C(=O)N([C@@H](C)CO)C[C@@H]2C)cc1`, the molecule was classed as inactive.

For `C[C@H](CO)N1C[C@H](C)[C@@H](CN(C)S(=O)(=O)c2ccccc2)Oc2ccc(NC(=O)Nc3ccc(C(F)(F)F)cc3)cc2CC1=O`, the outcome was inactive.

Take `C[C@@H]1CN([C@H](C)CO)S(=O)(=O)c2ccc(C#C[C@@H](C)O)cc2O[C@@H]1CN(C)Cc1ccc(-c2ccccc2)cc1`: the outcome was inactive.

Turning to `COc1cccc(S(=O)(=O)N(C)C[C@H]2Oc3cc(C4=CCCCC4)ccc3S(=O)(=O)N([C@@H](C)CO)C[C@@H]2C)c1`, the molecule was called inactive.

Consider `Cc1ccc(S(=O)(=O)N(C)C[C@H]2OCCCC[C@@H](C)Oc3ccc(NS(=O)(=O)c4ccccc4)cc3C(=O)N([C@H](C)CO)C[C@H]2C)cc1`, for which the outcome was inactive.

With `C[C@@H]1CN([C@@H](C)CO)S(=O)(=O)c2ccc(C#CC3CC3)cc2O[C@H]1CN(C)Cc1ccccc1F`, the outcome was inactive.

For `C[C@H]1CN([C@@H](C)CO)C(=O)Cc2cc(NC(=O)CCCCCC(=O)Nc3ccccc3N)ccc2O[C@@H]1CN(C)Cc1ccc(Oc2ccccc2)cc1`, the result was inactive.

With `C[C@@H]1CN([C@H](C)CO)C(=O)c2cc(Br)cnc2O[C@@H]1CN(C)Cc1cncnc1`, the molecule was called inactive.

Regarding `COCC(=O)N1C[C@@H]2[C@H](c3ccccc31)[C@H](CO)N2Cc1cc(F)ccc1F`, the molecule was classed as inactive.

As to `O=C(CN1CCOCC1)NCC[C@@H]1CC[C@H](NC(=O)Nc2ccc(F)cc2)[C@H](CO)O1`, the molecule was classed as inactive.

`CC(C)C#Cc1cnc2c(c1)C(=O)N([C@@H](C)CO)C[C@H](C)[C@H](CN(C)C(=O)c1ccccc1)O2`: the molecule was classed as inactive.

Consider `COc1ccc(S(=O)(=O)N(C)C[C@H]2OCCCC[C@@H](C)Oc3ccc(NS(=O)(=O)c4ccc(C)cc4)cc3C(=O)N([C@@H](C)CO)C[C@H]2C)cc1`, for which the molecule was classed as inactive.

With `CC(C)NC(=O)Nc1ccc2c(c1)C(=O)N([C@H](C)CO)C[C@H](C)[C@@H](CN(C)Cc1ccc(Cl)c(Cl)c1)O2`, the molecule was called inactive.

In the case of `CN(C)C(=O)[C@H]1[C@H](CO)[C@H]2Cn3c(ccc(-c4ccc(F)cc4)c3=O)[C@@H]1N2CCc1ccccc1`, the result was inactive.

On to `C[C@@H]1CN([C@@H](C)CO)C(=O)c2cc(NC(=O)Cc3ccccc3)ccc2O[C@H]1CN(C)Cc1ccc(Oc2ccccc2)cc1`, for which the outcome was inactive.

For the molecule `O=C(C[C@H]1C[C@@H]2c3cc(NC(=O)Nc4ccc(C(F)(F)F)cc4)ccc3O[C@@H]2[C@@H](CO)O1)NCc1ccc2c(c1)OCO2`, the molecule was called inactive.

On to `COc1ccccc1C#Cc1ccc([C@H]2[C@@H](CO)N3CCCCN(C(=O)C4CCCC4)C[C@@H]23)cc1`, for which the molecule was called inactive.

`C[C@@H]1CN([C@@H](C)CO)S(=O)(=O)c2ccc(C3=CCCCC3)cc2O[C@@H]1CN(C)C(=O)Cc1ccccc1`: the molecule was called inactive.

On to `C[C@@H]1CN([C@@H](C)CO)S(=O)(=O)c2ccc(/C=C/c3ccccc3)cc2O[C@H]1CN(C)C(=O)c1ccc2c(c1)OCO2`, for which the result was inactive.

As for `C[C@H]1CCCCO[C@H](CN(C)S(=O)(=O)c2ccc(Cl)cc2)[C@@H](C)CN([C@@H](C)CO)C(=O)c2cc(NS(=O)(=O)c3ccccc3)ccc2O1`, the call was inactive.

Take `O=C(Nc1cc(F)ccc1F)N1CC(=O)N2[C@H](CO)[C@@H](c3ccc(C#CC4CCCCC4)cc3)[C@@H]2C1`: the call was inactive.

Turning to `Cc1noc(C)c1NC(=O)Nc1cccc2c1O[C@H](CN(C)Cc1ccc(Oc3ccccc3)cc1)[C@@H](C)CN([C@@H](C)CO)C2=O`, the call was inactive.

`Cc1noc(C)c1S(=O)(=O)Nc1ccc2c(c1)C(=O)N([C@@H](C)CO)C[C@@H](C)[C@H](CN(C)Cc1ccc(Cl)c(Cl)c1)OCCCC[C@@H](C)O2`: the call was inactive.

As to `O=C(NCC[C@@H]1CC[C@H](NS(=O)(=O)c2cccc(F)c2)[C@@H](CO)O1)C1CCOCC1`, the call was inactive.

Regarding `C[C@@H]1CN([C@H](C)CO)C(=O)Cc2cc(NS(=O)(=O)c3ccc(Cl)cc3)ccc2O[C@H]1CN(C)Cc1ccc(Oc2ccccc2)cc1`, the call was inactive.

On to `C[C@@H]1CCCCO[C@H](CN(C)C(=O)Nc2ccc(C(F)(F)F)cc2)[C@@H](C)CN([C@H](C)CO)C(=O)c2cc(NS(=O)(=O)c3ccc(Cl)cc3)ccc2O1`, for which the result was inactive.

For the molecule `CCCc1c(C)nc2ccc(Br)cc2c1SCCC(=O)O`, the molecule was called inactive.

As for `CNC[C@H]1Oc2ccc(NC(=O)Nc3ccc(F)cc3)cc2CC(=O)N([C@@H](C)CO)C[C@H]1C`, the molecule was called inactive.

In the case of `Cc1ccc(S(=O)(=O)Nc2ccc3c(c2)C(=O)N([C@@H](C)CO)C[C@@H](C)[C@H](CN(C)Cc2ccc(C(F)(F)F)cc2)OCCCC[C@@H](C)O3)cc1`, the call was inactive.

For the molecule `O=C(Nc1cc(F)ccc1F)N1CC(=O)N2[C@H](C1)[C@@H](c1ccc(C#CC3CCCCC3)cc1)[C@@H]2CO`, the call was inactive.

For the molecule `COc1ccc(S(=O)(=O)N(C)C[C@H]2Oc3ccc(NC(=O)NC4CCCCC4)cc3C(=O)N([C@H](C)CO)C[C@@H]2C)cc1`, the molecule was called inactive.

Turning to `CCOC(=O)N(C)C[C@H]1OCc2ccccc2-c2ccccc2C(=O)N([C@H](C)CO)C[C@@H]1C`, the call was inactive.

In the case of `C[C@@H]1CN([C@@H](C)CO)C(=O)c2cc(-c3cccc(F)c3)cnc2O[C@@H]1CN(C)Cc1ccncc1`, the outcome was inactive.

With `COc1cccc(NC(=O)N2CC(=O)N3[C@H](CO)[C@@H](c4ccc(C#CCC5CCCC5)cc4)[C@H]3C2)c1`, the molecule was classed as inactive.

Turning to `COc1ccc(NC(=O)N(C)C[C@@H]2Oc3ccc(NS(=O)(=O)c4ccc(F)cc4)cc3C(=O)N([C@H](C)CO)C[C@H]2C)cc1`, the molecule was classed as inactive.

Consider `Cc1ccc(S(=O)(=O)Nc2ccc3c(c2)C(=O)N([C@@H](C)CO)C[C@H](C)[C@H](CN(C)Cc2ccc(C(F)(F)F)cc2)OCCCC[C@@H](C)O3)cc1`, for which the molecule was called inactive.

`COc1ccc(NC(=O)Nc2ccc3c(c2)C(=O)N([C@@H](C)CO)C[C@H](C)[C@@H](CN(C)Cc2ccccc2)OCCCC[C@H](C)O3)cc1`: the result was inactive.

For `C[C@H]1CN([C@@H](C)CO)C(=O)c2cc(NC(=O)Cn3cnnn3)ccc2O[C@@H]1CN(C)S(=O)(=O)c1ccc(F)cc1`, the molecule was called inactive.

On to `O=C(NC1CCCCC1)[C@@H]1[C@@H](CO)[C@@H]2Cn3c(cccc3=O)[C@H]1N2CC1CCCCC1`, for which the call was inactive.

Consider `C[C@H]1CN([C@@H](C)CO)C(=O)c2cccc(NC(=O)c3ccncc3)c2O[C@@H]1CN(C)S(C)(=O)=O`, for which the molecule was called inactive.

With `CC(=O)N(Cc1cccc(F)c1)C[C@H]1[C@@H](c2ccccc2)[C@@H](CO)N1C(C)=O`, the molecule was called inactive.

Turning to `CN(C)C(=O)c1cccc(-c2ccc([C@@H]3[C@H]4CN(S(C)(=O)=O)CCCCN4[C@H]3CO)cc2)c1`, the outcome was inactive.

In the case of `C[C@@H]1CN([C@@H](C)CO)S(=O)(=O)c2ccc(/C=C/c3ccccc3)cc2O[C@H]1CN(C)C(=O)NC1CCCCC1`, the outcome was inactive.
